Entries with a potency or affinity are not part of this list. Calls of active or inactive are those of the source.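 The calls were made as follows: active = compounds lowering cell ATP signal whose fitted half-maximal concentration is at most twice the top tested dose; inconclusive = flat curve with 30 to 70% signal loss, or poor fit; inactive = the rest.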

The nature of this assay: viability loss in HEK293T cells – cell-based, CellTiter-Glo luminescence, dry powder, set 6, cytotoxicity control, dose response (AID 651949). Particulars: CellTiter-Glo ATP luminescence, 48 h; series mostly up to 26 µM. A general note: ATP-based viability assays read luminescence as a measure of living cells.
For `COc1ccc(CSc2nnc(-c3ccc(Cl)cc3)o2)nc1`, the outcome was inactive.

As to `Fc1ccc(-c2nnc(SCc3ccccn3)o2)cc1`, the outcome was inactive.

In the case of `Fc1ccc(Cn2cc(CSc3nnc(-c4ccc(F)cc4)o3)nn2)cc1`, the result was inactive.

`c1ccc(-c2nnc(SCc3cccnc3)o2)cc1`: the molecule was classed as inactive.

Consider `Clc1ccc(-c2nnc(SCc3cn(-c4ccccc4)nn3)o2)cc1`, for which the call was inactive.

In the case of `c1ccc(Cn2cc(CSc3nnc(C4CCCC4)o3)nn2)cc1`, the outcome was inactive.

Consider `Clc1ccc(-c2nnc(SCc3ccccn3)o2)cc1`, for which the call was inactive.

Take `CSc1nnc(-c2ccccc2)o1`: the molecule was classed as inactive.

As for `Fc1cccc(-c2nnc(SCc3ccccn3)o2)c1`, the call was inactive.

In the case of `Fc1ccccc1-c1nnc(SCc2ccccc2)o1`, the outcome was inactive.

Turning to `Cc1ccc(-c2nnc(SCc3ccccc3)o2)cc1`, the molecule was called inactive.

`FC(F)(F)c1ccccc1CSc1nnc(-c2ccccc2)o1`: the molecule was called inactive.

With `c1ccc(-c2nnc(SCCN3CCOCC3)o2)cc1`, the result was inactive.

Turning to `FC(F)(F)Oc1ccccc1-c1nnc(SCc2ccccc2)o1`, the molecule was called inactive.

`Brc1ccc(-c2nnc(SCc3ccccn3)o2)cc1`: the molecule was called inactive.

In the case of `FC(F)(F)c1cccc(-c2nnc(SCc3ccccc3)o2)c1`, the molecule was classed as inactive.

Consider `Cc1ccccc1CSc1nnc(-c2ccccc2)o1`, for which the molecule was called inactive.

As to `c1ccc(CSc2nnc(-c3ccncc3)o2)cc1`, the result was inactive.

Turning to `N#Cc1ccccc1CSc1nnc(-c2ccccc2)o1`, the molecule was called inactive.

Regarding `O=C(Cc1ccccc1)c1nnc(-c2ccccc2)o1`, the call was inactive.

Regarding `c1ccc(CSc2nnc(-c3cc4ccccc4o3)o2)cc1`, the molecule was classed as inactive.

Consider `Cc1cccc(-c2nnc(SCc3ccccc3)o2)c1`, for which the call was inactive.

On to `FC(F)(F)Oc1cccc(CSc2nnc(-c3ccccc3)o2)c1`, for which the result was inactive.

With `Fc1ccc(-c2nnc(SCc3cn(Cc4ccccc4)nn3)o2)cc1`, the molecule was classed as inactive.

With `c1ccc(Cn2cc(CSc3nnc(C4CCC4)o3)nn2)cc1`, the result was inactive.

`c1ccc(CSc2nnc(Cc3ccccc3)o2)cc1`: the call was inactive.

Consider `CC(C)c1nnc(SCc2ccccc2)o1`, for which the outcome was inactive.

`COc1cccc(-c2nnc(SCc3ccccc3)o2)c1`: the outcome was inactive.

With `COc1ccccc1-c1nnc(SCc2ccccc2)o1`, the molecule was classed as inactive.

As for `c1ccc(CSc2nnc(-c3ccccn3)o2)cc1`, the outcome was inactive.

As for `COc1ccc(-c2nnc(SCc3ccccn3)o2)cc1`, the call was inactive.

On to `Fc1ccccc1CSc1nnc(-c2ccccc2)o1`, for which the call was inactive.

Take `O=S(Cc1cn(Cc2ccccc2)nn1)c1nnc(-c2ccc(Cl)cc2)o1` (centres undefined): the result was inactive.

`Fc1cccc(-c2nnc(SCc3ccccc3)o2)c1`: the result was inactive.

In the case of `Fc1cccc(CSc2nnc(-c3ccccc3)o2)c1`, the call was inactive.

With `Fc1ccc(CSc2nnc(-c3cccnc3)o2)cc1`, the molecule was classed as inactive.

On to `c1ccc(CCc2nnc(SCc3ccccc3)o2)cc1`, for which the molecule was called inactive.

As to `c1ccc(CSc2ncc(-c3ccccc3)o2)cc1`, the molecule was classed as inactive.

In the case of `c1ccc(-c2nnc(SC3CCCCC3)o2)cc1`, the call was inactive.

Values taken from PubChem BioAssay AID651949 (Broad Institute, 2012).
